Compound activity from PubChem.
The list is not random: actives were taken first. Their share in the collection is about 12%.
HP1b binding inh = inhibitors of HP1-beta chromodomain binding to methylated histone tails; Potency, µM (highest dose often 114 µM), for inactives: at the top dose activity change, negative = inhibition, usual class: inhibitors; actives 0.56% (n = 390,000); AlphaScreen HP1-beta / biotin-H3K9me3 peptide binding; AID 540317; note: nearly all actives have a fitted effect of over 70% in size
Target sequence (P83916 whole entry, looked up): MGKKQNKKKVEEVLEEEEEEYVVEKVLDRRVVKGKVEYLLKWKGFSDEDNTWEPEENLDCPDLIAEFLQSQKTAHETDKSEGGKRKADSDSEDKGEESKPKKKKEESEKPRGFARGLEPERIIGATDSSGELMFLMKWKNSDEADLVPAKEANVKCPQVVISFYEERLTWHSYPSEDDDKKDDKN
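AlphaScreen: HP1-beta (50 nM) preformed 30 min with biotin-H3(1-18)K9me3 peptide (50 nM) in PBS pH 7.4, 0.01% Tween-20. Compound added for 30 min at RT, then streptavidin donor/nickel chelate acceptor beads (10 ug/mL) for 30 min.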
BAZ2B block = BAZ2B (human) inhibition; Q9UIF8; AlphaScreen BAZ2B-H3K14Ac peptide displacement; Potency, µM (series often up to 114 µM), for the others: top-dose activity change, negative = inhibition, most hits filed as inhibitors; actives 4.4% (n = 360,000); note: % is set by controls: 0 for no effect and ±100 for the full control effect; nearly all actives have a fitted effect of over 60% in size
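AlphaScreen luminescence quantifies BAZ2B engagement of H3K14Ac peptide; the protein and biotinylated peptide are both at 50 nM final, buffer PBS pH 7.4 with 0.01% Tween-20, all steps at room temperature.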
JMJD2A Tudor inh = inhibitors of human JMJD2A Tudor domain. O75164. AlphaScreen JMJD2A-Tudor / H3K4me3 peptide binding. Potency, µM (highest dose often 114 µM), without a hit: top-dose activity change, negative = inhibition, usual class: inhibitors. actives 4.4% (n = 390,000). AID 504339; note: % is set by controls: 0 for no effect and ±100 for the full control effect; nearly all actives have a fitted effect of over 50% in size
Sfp inh = blocks B. subtilis Sfp PPTase activity; actives 3.5% (n = 310,000); Biochemical Sfp PPTase activity, qHTS; AID 1490; Q9F4F7; Potency, µM, for the others: largest response in the series, negative = inhibition, actives largely listed as inhibitors;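 note: the enzyme is Sfp with the accession as filed and its product quenches rhodamine fluorescence; 0% = enzyme reaction without inhibitor and -100% = no enzyme wells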
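With Hepes-Na pH 7.6 buffer containing 10 mM MgCl2, Sfp (15 nM) modified BHQ-2-YbbR (12.5 uM) using rhodamine-CoA (5 uM). Two reads 30 minutes apart at 525/598 nm yielded each well's rate.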
G9a inh = blocks human histone lysine methyltransferase G9a; Q96KQ7; G9a H3K9 monomethylation, AlphaScreen, 2 h; Potency, µM (titrated, usually from 102 µM), for the others: at the top dose activity, negative = inhibition, actives largely listed as inhibitors; actives 8.8% (n = 350,000); AID 504332; note: % is set by controls: 0 for no effect and ±100 for the full control effect; nearly all actives have a fitted effect of over 75% in size
Target sequence (Q96KQ7 913-1193 limits assumed): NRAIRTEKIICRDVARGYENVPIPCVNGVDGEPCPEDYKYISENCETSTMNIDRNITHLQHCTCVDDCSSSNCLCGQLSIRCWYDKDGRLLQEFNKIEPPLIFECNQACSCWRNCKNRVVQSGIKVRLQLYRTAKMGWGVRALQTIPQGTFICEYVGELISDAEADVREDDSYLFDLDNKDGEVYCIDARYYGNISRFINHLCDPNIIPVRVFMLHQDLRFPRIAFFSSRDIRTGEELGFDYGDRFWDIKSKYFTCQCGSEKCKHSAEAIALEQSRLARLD
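Quantitative HTS format: methyltransferase activity on a biotin-tagged H3K9 peptide is measured by AlphaScreen, using a rabbit anti-monomethyl-H3K9 antibody with streptavidin donor and anti-IgG acceptor beads. Final levels are 20 nM enzyme, 500 nM peptide, 20 uM SAM; 2 h RT.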
PLK1 PBD block = inhibitors of human PLK1 polo-box domain binding; actives 2.8% (n = 360,000); Plk1 PBD binding of FITC phosphopeptide, fluorescence polarization; AID 720504; Potency, µM, without a hit: max response, negative = inhibition, usual class: inhibitors; note: series mostly up to about 57 µM; % is set by controls: 0 for no effect and ±100 for the full control effect; nearly all actives have a fitted effect of over 65% in size
* marks the source's active call; other numbers are inactive results; [ ] = remark or other dose. Calls come from the whole dose curve; as a rule, active = well fitted curve in the direction sought with a large enough effect; inconclusive = small, poorly fitted or top-dose-only effect, or another doubt; inactive = no such curve, though single readings can be large; an effect the other way counts as inactive or inconclusive. Potency is the fitted concentration of half-maximal effect.

O=C(CN1C(=O)/C(=C2\SC(=S)N(C3CCS(=O)(=O)C3)C2=O)c2ccccc21)Nc1ccc(F)cc1 (stereo not given) was read as HP1b binding inh -24%, BAZ2B block -20%, JMJD2A Tudor inh -17%, Sfp inh -24%, G9a inh 20µM* and PLK1 PBD block -10%.
COc1cccc(NC(=O)c2cn(C)c(=O)c3cc(OC)c(OC)cc23)c1 was read as HP1b binding inh -15%, BAZ2B block -5%, JMJD2A Tudor inh inconclusive, Sfp inh 26%, G9a inh 75%[59 µM] and PLK1 PBD block 3µM*.
`COC(=O)CC[C@@H](C)[C@H]1CC[C@H]2[C@@H]3CC[C@@H]4C[C@H](O)CC[C@]4(C)[C@H]3C[C@H](O)[C@]12C` gave Sfp inh 7%.
For COc1cccc(C2=Nn3c(nnc3-c3cc(OC)cc(OC)c3)SC2)c1 the results were JMJD2A Tudor inh -19% and Sfp inh -24%.
O=C(CSc1ncn[nH]1)c1ccc(OC(F)F)cc1 was read as HP1b binding inh 19%, BAZ2B block -14%, JMJD2A Tudor inh 4%, Sfp inh 2%, G9a inh 25µM* and PLK1 PBD block 1%.
`Cc1ccc(NC(=O)CNS(=O)(=O)c2cccs2)cc1F` gave HP1b binding inh 24%, BAZ2B block -36%, JMJD2A Tudor inh -10%, Sfp inh 9%, G9a inh 79µM* and PLK1 PBD block 3%.
Screening COc1ccc(NC2CCCN(C(=O)CSc3ccncc3)C2)cc1 (stereo not given) returned HP1b binding inh -6%, BAZ2B block 50µM*, JMJD2A Tudor inh -26%, Sfp inh inconclusive, G9a inh 40µM* and PLK1 PBD block -22%.
`CCc1ccc(NC(=O)c2sc3nc(C)c(Cl)c(C)c3c2NC(=O)c2ccccc2)cc1` gave HP1b binding inh 24%, BAZ2B block -4%, JMJD2A Tudor inh -24% and G9a inh -5%[59 µM].
CCOC(=O)c1c(NS(C)(=O)=O)sc2c1CCC(C)C2 (stereo not given) was read as HP1b binding inh 4%, BAZ2B block inconclusive, JMJD2A Tudor inh -35%, Sfp inh -14%, G9a inh 56µM* and PLK1 PBD block inconclusive.
O=C(Nc1ccc(N2CCCC2)c(Cl)c1)c1ccccc1[N+](=O)[O-] was read as HP1b binding inh -7%, BAZ2B block inconclusive, JMJD2A Tudor inh inconclusive, Sfp inh 0%, G9a inh inconclusive and PLK1 PBD block 27µM*.
Oc1cc(O)c2c(c1)OC(c1cc(O)c(O)c(O)c1)C(O)C2 (stereo not given) was read as Sfp inh -77% and G9a inh inconclusive.
`Cc1ccc(NC(=O)/C=C/c2ccco2)cc1F` gave HP1b binding inh inconclusive, BAZ2B block inconclusive, JMJD2A Tudor inh -35% and G9a inh 13µM*.
For Cc1cc(=O)[nH]c(SCC(=O)Nc2ccccc2C#N)c1C#N the results were HP1b binding inh 12%, BAZ2B block -24%, JMJD2A Tudor inh -24%, Sfp inh 32µM*, G9a inh inconclusive and PLK1 PBD block inconclusive.
For Nc1[nH]n(-c2ccccc2)c(=O)c1N=Nc1ccccc1[N+](=O)[O-] the results were HP1b binding inh 0%, BAZ2B block -25%, JMJD2A Tudor inh -21%, Sfp inh -3%, G9a inh -11% and PLK1 PBD block -8%.
`c1ccc(-c2cn(C[C@H]3CC[C@@H]([C@@H]4CC[C@H](Cn5cc(-c6ccccc6)nn5)O4)O3)nn2)cc1` gave HP1b binding inh 70%, BAZ2B block -3%, JMJD2A Tudor inh -20%, Sfp inh 19%, G9a inh 17% and PLK1 PBD block -12%.
Screening O=C(C1CC1)N1CCc2cc(Br)cc(S(=O)(=O)NCCCN3CCCC3)c21 returned HP1b binding inh 4%, BAZ2B block 7%, JMJD2A Tudor inh inconclusive, Sfp inh 5%, G9a inh 50µM* and PLK1 PBD block -10%.
O=C(O)C(Cc1ccccc1)N1C(=O)/C(=C/c2ccccc2)SC1=S (stereo not given) was read as HP1b binding inh -18%, BAZ2B block inconclusive, JMJD2A Tudor inh inconclusive, Sfp inh -2%, G9a inh inconclusive and PLK1 PBD block inconclusive.
